# Values joined by “and” are separate entries in the source; they are usually repeats but may differ in a detail not shown here. Identical values can stand only once. In all, about 300,000 compounds went through this assay and about 3,200 (1.1%) were called active. Rule as the data show it: active = inhibition above about 75%; inconclusive = no clear call, values can overlap the other calls; inactive = below that; tested in HMLE shEcad cells. Many of the other results were omitted from the sample, so actives are more common in it than they were.
# Assay: cancer stem cell viability inhibitors, primary screen, luminescence (AID 2717)
# Conditions: cancer stem cell-like cells viability, at 7.5 µM, active compounds read high
row,Structure (SMILES),inhibition
1,CC(Sc1ccccc1F)C(=O)Nc1cccc(S(=O)(=O)N2CCOCC2)c1 (stereo not drawn),-6.48% (inactive)
2,CC(C)(C)OC(=O)C[C@@H]1C/C=C\C[C@@H](CC(=O)NCCO)C(=O)N[C@H](Cc2c[nH]c3ccccc23)COC1=O,-11.3% (inactive)
3,CC1CCCCC12NC(=O)N(CC(=O)OCc1c(F)cccc1Cl)C2=O (stereo not drawn),-8.77% (inactive)
4,Cc1ccc2c(CN3CCN(S(=O)(=O)c4ccccc4C(F)(F)F)CC3)cc(=O)oc2c1,0.831% (inactive)
5,O=C(Nc1cc(S(=O)(=O)N2CCOCC2)ccc1N1CCOCC1)c1c(F)cccc1Cl,-17.5% (inactive)
6,CCCN(CC1CC1)C(=O)COC(=O)c1ccc(C)cc1O,-16% (inactive)
7,CN1C(=O)/C(=C/c2ccc(C(=O)NC3CCCC3)cc2)Oc2ccccc21,2.95% (inactive)
8,O=C1COc2ccc(C(=O)COC(=O)c3ccccc3Cl)cc2N1,-17.8% (inactive)
9,CC(=O)N(C1=C(Cl)C(=O)c2ccccc2C1=O)c1ccc(C(=O)O)cc1,102% (active)
10,CC(C)c1ccc(NC(=S)NNc2ccc(Cl)c(C(=O)O)c2)cc1,-18.1% (inactive)
11,O=C(OCC(=O)N1CCCCCC1)c1ccc(Cl)nc1,15.6% (inactive)
12,O=C(O)c1cccc(S(=O)(=O)Nc2ccc(O)cc2Sc2nc3ccccc3s2)c1,-15.7% (inactive)
13,NS(=O)(=O)c1cccc(NC(=O)COC(=O)c2cc([N+](=O)[O-])ccc2N2CCCC2)c1,8.24% (inactive)
14,Cc1ccccc1-c1cc(C(=O)NCc2cccs2)n(CC2CC(c3cccnc3)=NO2)n1 (stereo not drawn),10.1% (inactive)
15,Cc1cc(Cl)ccc1NNC(=O)c1snnc1C,75.1% (active)
16,O=C(c1cnccn1)N1CCN(S(=O)(=O)c2cccc(Cl)c2)CC1,-17.3% (inactive)
17,CC(=O)CCC(=O)c1ccc2ccccc2c1,-3.91% (inactive)
18,CC(=O)Nc1ccc(C(=O)/C=C/c2ccc[nH]2)cc1,-8.94% (inactive)
19,CCOc1ccccc1Nc1ccc2nonc2c1[N+](=O)[O-],-3.74% (inactive)
20,CCc1cc2c(N3CCN(c4nnc(CC)s4)CC3)ncnc2s1,1.61% (inactive)
21,Cc1ccc(-c2csc(NC3OC(=O)c4ccccc43)n2)cc1 (stereo not drawn),-24.8% (inactive)
22,COc1ccc(CNC(=O)COC(=O)c2sccc2C)cc1OC,0.384% (inactive)

row,Structure (SMILES),inhibition
1,CCOC(=O)CSC1=C(C#N)C(c2ccco2)C(C(=O)OCc2ccccc2)=C(C)N1 (stereo not drawn),-3.25% (inactive)
2,Cc1ccc(-n2[nH]c(C)c(/C=N/NC(=O)c3cccc([N+](=O)[O-])c3)c2=O)cc1C,104% (active)
3,C/C=C/c1ccc(OCC(=O)NNC(=O)CN(C)S(=O)(=O)c2ccc(C)cc2)c(OC)c1,-2.93% (inactive)
4,COC(=O)c1cc2nc(-c3ccccc3)cc(C(F)(F)F)n2n1,-6.63% (inactive)
5,O=C(OCC(=O)N1CCc2ccccc21)c1ccc([N+](=O)[O-])cc1,8.88% (inactive)
6,Cc1ccc(C(=O)NCC(=O)NC2CC2)cc1,-14.8% (inactive)
7,CC(=O)Nc1ccc(Nc2c3ccccc3nc3ccccc23)cc1,85.3% (active)
8,CCCc1cc(=O)[nH]c(SCC(=O)Nc2ccc(C(=O)Nc3ccccc3OC)cc2)n1,-1.96% (inactive)
9,COc1ccc(Cl)cc1NC(=O)COC(=O)c1ccc(Br)o1,0.173% (inactive)
10,Cn1nnnc1SCC(=O)Nc1cccc(S(=O)(=O)N2CCCCC2)c1,1.58% (inactive)
11,COc1ccc(CCNc2nc(C)cc(C)n2)cc1OC,-36.8% (inactive)
12,CO[C@@H]1[C@@H](OC(N)=O)[C@@H](O)C(Oc2ccc3c(O)c(NC(=O)c4ccc(O)c(CC=C(C)C)c4)c(=O)oc3c2C)OC1(C)C (stereo partly drawn),-16% (inactive)
13,COc1cc2nc(Cl)nc(NCCO)c2cc1OC,-15.1% (inactive)
14,COc1cc(OC)cc(-c2c(-c3cccs3)c3cc(-c4ccc(OC)cc4F)ccc3n2C)c1,-6.57% (inactive)
15,COc1ccc(/C=C(\C#N)c2c[nH]c3ccccc23)cc1,102% (active)
16,O=C(CCNC(=O)c1ccc(Br)cc1)NCC(c1ccco1)N1CCCCC1 (stereo not drawn),-10.9% (inactive)
17,Cc1ccc(N2C(=O)C3C4C=CC(CC4)C3C2=O)cc1Br (stereo not drawn),84.8% (active)
18,COc1cccc(/C=C/c2ccc3ccccc3n2)c1OC(C)=O,104% (active)
19,CC(C)(C)OC(=O)C[C@@H]1C/C=C\C[C@H](CC(=O)N[C@@H](CO)Cc2ccccc2)C(=O)N[C@H](Cc2ccccc2)COC1=O,-5.32% (inactive)
20,CCCC(=O)Nc1nc2ccc(NC(=O)c3c(F)c(F)c(OC)c(F)c3F)cc2s1,92% (active)
21,O=S(=O)(Nc1ccc(O)c2ccccc12)c1ccc(OC(F)(F)F)cc1,106% (active)
22,Oc1c(Cl)cc(Cl)c(Cl)c1Cc1c(O)c(Cl)cc(Cl)c1Cl,99.3% (active)

row,Structure (SMILES),inhibition
1,CC(C)c1ccc2c(c1)c(SC(C)(C)C)c(CC(C)(C)C(=O)O)n2Cc1ccc(Cl)cc1,104% (active) and 102% (active)
2,O=C1OC[C@@H]2CCCN2C(=O)[C@H](CC(=O)N(CCO)Cc2ccccc2)C/C=C\CC[C@@H]1Cc1ccc(F)cc1,-11.9% (inactive)
3,COc1ccc2[nH]c(=S)cc(C)c2c1,-16.3% (inactive)
4,CS(=O)(=O)c1ccc(C(=O)NNC(=O)c2cccs2)cc1,-0.179% (inactive)
5,CN(CC(=O)Nc1ccc(C(N)=O)cc1)S(=O)(=O)c1ccc2c(c1)OCCO2,-1.86% (inactive)
6,COc1ccc(-n2nnnc2-c2nc3ccccc3s2)cc1,10.3% (inactive)
7,COc1cc(/C=C/C(=O)OCC(=O)NC2CC2)cc(OC)c1OC,1.1% (inactive)
8,O=c1cc(N2CCCCC2)c(-c2ccccc2)nn1Cc1cccc(F)c1,76.4% (active)
9,CC(NS(=O)(=O)c1ccc(Br)cc1)C(=O)NCC1CCCO1 (stereo not drawn),-4.45% (inactive)
10,CC1(C)CC(=O)c2ccc(O)cc2O1,2.93% (inactive)
11,Cc1cc(C(=O)OCC(=O)N2C(C)CCCC2C)c2ccccc2n1 (stereo not drawn),-3.37% (inactive)
12,O=C(NCCN1CCOCC1)c1ccc(/C=C2\Sc3ccccc3N(Cc3ccc(F)cc3)C2=O)cc1,33.7% (inactive)
13,Cc1ccc(S(=O)(=O)N2CCN(C(=O)CN3C(=O)NC(C)(c4ccc(Cl)cc4)C3=O)CC2)c(C)c1 (stereo not drawn),3.13% (inactive)
14,CC(C)=N/N=C1/NC(=O)C(Cc2ccccc2)S1 (stereo not drawn),-16.9% (inactive)
15,Cc1ccc(NNC(=O)c2cccs2)cc1Cl,90.5% (active)
16,CC(C)NC(=O)Nc1cccc2c1O[C@H](CN(C)S(=O)(=O)c1cccs1)[C@@H](C)CN([C@H](C)CO)C2=O,-18% (inactive)
17,CC(CNC(=O)Cn1cnc2c(OCc3ccccc3)ncnc21)c1ccccc1 (stereo not drawn),-8.55% (inactive)
18,O=C(Nc1cc(S(=O)(=O)N2CCCCC2)ccc1Cl)C1COc2ccccc2O1 (stereo not drawn),-13.5% (inactive)
19,Cc1ccc(-c2nc3ccccc3[nH]2)cc1NC(=O)c1sc2ccccc2c1Cl,6.88% (inactive)
20,CC[C@H]1CN2CCc3cc(OC)c(OC)cc3[C@@H]2C[C@@H]1C[C@H]1NCCc2cc(OC)c(OC)cc21,76.3% (active)
21,CN(C)CCNC(=O)c1[nH]nc2c1CCc1ccccc1-2,-15.5% (inactive)
22,Cc1cccc(NC(=O)c2ccc(COc3ccccc3[N+](=O)[O-])o2)n1,54.5% (inactive)

row,Structure (SMILES),inhibition
1,CC/C(=N\NC(=S)NC(C)C)c1ccc(OC(F)F)cc1,2.7% (inactive)
2,CC(=O)C1C(c2ccc(Cl)cc2)NC(=O)NC1(O)C(F)(F)F (stereo not drawn),-6.38% (inactive)
3,COc1ccc(-c2cc(C(F)(F)F)nc(NCc3cccnc3)n2)cc1,32.4% (inactive)
4,COc1ccc(NS(=O)(=O)c2cc(NC(=O)c3ccc(S(=O)(=O)N(C)C)cc3)ccc2N2CCOCC2)cc1,-5.14% (inactive)
5,OCCNc1nc(Nc2ccc(Cl)c(Cl)c2)nc2ccccc12,102% (active)
6,O=C(CN1C(=O)c2ccc([N+](=O)[O-])cc2C1=O)Nc1nnc(C2CC2)s1,-20.4% (inactive)
7,Nc1nonc1-n1nnc(C(=O)N/N=C/c2ccccc2O)c1CN1CCCC1,62% (inactive)
8,CC(=O)c1ccc(NC(=O)CSc2nc3ccccc3c(=O)n2CCCN2CCOCC2)cc1,-2.25% (inactive)
9,COc1ccccc1CNC(=O)c1ccc(Cl)c(S(=O)(=O)N2CCCC2)c1,-0.0556% (inactive)
10,CCN1CCN(CCNC(=O)c2ccc(/C=C3/Sc4ccccc4N(Cc4cccc(C)c4)C3=O)cc2)CC1,102% (active)
11,CCN(C[C@H]1N[C@@](CC)(C(=O)OC)[C@H]2C(=O)N(Cc3ccccc3)C(=O)[C@@H]12)S(=O)(=O)c1ccc(C(F)(F)F)cc1,44.8% (inactive)
12,COc1ccc(C2=NN(c3nc4ccccc4s3)C(=O)C2)cc1,81.2% (active)
13,COc1ccc(S(=O)(=O)N2CCCCCC2)cc1NC(=O)Cc1ccc(OC)c(OC)c1,-7.41% (inactive)
14,COc1ccc(NS(=O)(=O)c2ccc(NC(=S)NC(=O)/C=C/c3ccc(C)cc3)cc2)nn1,9.35% (inactive)
15,CCOC(=O)CCCNC(=O)COC(=O)/C=C/c1ccc2c(c1)OCO2,-10.5% (inactive)
16,Cc1nn(C)c(C)c1NS(=O)(=O)c1ccc(OC(F)(F)F)cc1,1.58% (inactive)
17,Cc1ccccc1NC(=O)CSC(=O)c1ccccc1,-3.3% (inactive)
18,Oc1ccccc1CN1CCN(C(c2ccccc2)c2ccccc2)CC1,28.7% (inactive)
19,NCCN1CCN2C(=O)CN(C(=O)c3ccccc3)CC12 (stereo not drawn),-9.2% (inactive)
20,CCCCNc1c(-c2cccc(Sc3ccc(OC)cc3)c2)nc2ccccn12,78% (active)
21,CCOC(=O)N/N=C/c1cn(Cc2ccccc2Cl)c2ccccc12,7.15% (inactive)
22,O=C(CC1SC(N2CCOCC2)=NC1=O)Nc1ccccc1F (stereo not drawn),-28.9% (inactive)

# Reference: PubChem BioAssay AID2717 (Broad Institute, 2010)
